# Several values for one entry are separate records, joined by “and”; a condition that tells them apart may be missing. Identical values can stand only once. Results filed as inconclusive are left out. Where a call stands in place of a potency, no number is given. Unmarked numbers belong to inactive results. Activity calls are given as the source filed them. Calls follow the shape of the dose curve; as a rule, active = well fitted cell-killing curve with a large enough effect in the repeat runs; inconclusive = weak or mixed curves, or effect the other way; inactive = flat fitted curve, though single readings scatter.
# Test: qHTS assay to identify small molecule agonists of the TGF-beta/Smad signaling pathway - cell viability counter screen (AID 1346829); also: top concentration of the series differs between compounds; nearly all actives have a fitted effect of over 45% in size
# Settings: SBE-bla HEK293T viability, CellTiter-Glo luminescence, 5 h; series mostly up to 76.8 µM
# Text: National Center for Advancing Translational Sciences [NCATS]
# NIH Chemical Genomics Center [NCGC]
# U.S. Environmental Protection Agency [EPA]
# National Institutes of Environmental Health Sciences [NIEHS]
# National Toxicology Program [NTP]
# U.S. Food and Drug Administration [FDA]
# Transforming growth factor beta (TGF-beta) superfamily consists of a large number of structurally related dimeric proteins that act as hormones or local mediators in regulating a wide range of biological functions. This superfamily includes TGF-betas themselves, the bone morphogenetic proteins (BMPs) and the activins. These ligands induce oligomerization of serine/threonine receptor kinases and phosphorylate the cytoplasmic signaling molecules of Smad protein family. CellSensor SBE-bla HEK 293T cell line (Life Technologies, Carlsbad, CA), responsive to TGF-beta was used to screen Tox21 10K compound library for identification of agonists/antagonists of the Smad signaling pathway. This cell line contains a beta-lactamase reporter gene under control of the Smad binding element (SBE) stably integrated into HEK 293T cells. Also cytotoxicity of the compounds was tested in parallel by measuring the cell viability using CellTiter-Glo assay system in the same wells.
# Tox21 Assay Protocol Summary:
# SBE-bla HEK 293T cells were dispensed at 4,000/well in 6 uL of assay medium into black wall/clear-bottom 1536-well plates using a Multidrop Combi (ThermoFisher Scientific, Waltham, MA) dispenser. After the assay plates were incubated at 37 C and 5% CO2 for an overnight, 23 nL of compounds dissolved in DMSO, positive controls or DMSO only was transferred to the assay plate by a Pintool station (Kalypsys, San Diego, CA). The assay plates were incubated at 37 C and 5% CO2 for 5 hr. One uL of LiveBLAzer B/G FRET substrate (Life Technologies) was added using a Flying Reagent Dispenser (FRD, Aurora Discovery, San Diego, CA) and the plates were incubated at room temperature for 2 hr. Fluorescence intensity (405 nm excitation, 460 nm and 530 nm emissions) was measured using an Envision plate reader (PerkinElmer, Shelton, CT). For cytotoxicity read, 4 uL of CellTiter-Glo reagent (Promega Corporation, Madison, WI) was added to each well of the assay plates using FRD. After 30min incubation at room temperature, the luminescence intensity was measured using ViewLux plate reader (PerkinElmer).
Compound,Potency,"activity change, negative = cytotoxicity"
O=C(CC(C(=O)OC1CCCCC1)S(=O)(=O)O)OC1CCCCC1 (stereo not given),inactive,
CCc1cccc(C)c1N,inactive,
C=CCNC(N)=S,inactive,
C=C(C)C(=O)O[C@H]1C[C@@H]2CC[C@@]1(C)C2(C)C,inactive,
CCCCOC(=O)COc1ccc(Cl)cc1Cl,inactive,
CC(C)(N)CO,inactive,
CCCCN(CCCC)CCCC,inactive,
Fc1ccc(Br)cc1,inactive,
CCCCCCCCC/C=C/CC1CC(=O)OC1=O (stereo not given),inactive,
O=C(O)c1cc(C(=O)O)cc(S(=O)(=O)O)c1,inactive,
C[Si](O[Si](C)(C)C)O[Si](C)(C)C,inactive,
O=C(O)c1ccc2c(c1)C(=O)OC2=O,inactive,
CC(O)COCC(C)O (stereo not given),inactive,
O=C(O)CCCCCCCCCCC(=O)O,inactive,
CCCCCC/C(C=O)=C\c1ccccc1,inactive,
CN(C)CCC(c1ccccc1)c1ccccn1 (stereo not given),inactive,
CSCCC=O,inactive,
O=c1[nH]c(=O)n([C@H]2CCCO2)cc1F,inactive,
OCC(CO)(CBr)CBr,inactive,
O=C(Oc1ccccc1)c1ccccc1,inactive,

Compound,Potency,"activity change, negative = cytotoxicity"
O=c1[nH]c(=O)n([C@H]2C[C@H](O)[C@@H](CO)O2)cc1Br,inactive,
CCCCCCCC(=O)OC,inactive,
FC(F)(F)c1ccc(Cl)c(Cl)c1,inactive,
Cc1ccc(N(C)C)cc1,inactive,
O=S1(=O)CC=CC1,inactive,
C#CCN(C)Cc1ccccc1,inactive,
COS(C)(=O)=O,inactive,
O=P(OC(CCl)CCl)(OC(CCl)CCl)OC(CCl)CCl,inactive,
CCCC(C)=O,inactive,
O=C=NCCCCCCN=C=O,inactive,
CCN(CC)CCCC(C)Nc1ccnc2cc(Cl)ccc12 (stereo not given),,-0.0742% [at 6.97 µM] and -3.92% [at 15.8 µM]
CCCCCCCCCCCCc1ccccc1,inactive,
OCCOCCOCCO,inactive,
Cc1cccc(O)c1,inactive,
CCCCCCOCCO,inactive,
CCCCC(CC)COC(=O)CS (stereo not given),inactive,
O=C(O)[C@H](O)[C@@H](O)[C@H](O)[C@H](O)CO,inactive,
COc1ccc(NC(C)=O)cc1N,inactive,
O=c1[nH]nnc2ccccc12,inactive,
c1ccc(OCCOc2ccccc2)cc1,inactive,
